The structures appear in SMILES notation. The source made the active and inactive calls.

One experiment concerns the target Albumin (Bos taurus) (UniProt P02769). The experiment in a line: bovine serum albumin binders on microarray, profiling panel, artefact control for SMM control protein annotation, biochemical, small-molecule microarray, Alexa647 label, 635/667 nm fluorescence (AID 1118).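 Note: score merges 667 nm emission intensity and signal-to-noise per printed compound spot.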 To be noted: BSA-A647 binding, fluorescence 635 nm, higher = more signal.
The nature of experiment [1]: small-molecule microarray binders of probe aXIP, primary screen, biochemical, NeuroSMM set, 635/667 nm fluorescence (AID 1119).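 Note: probe is the protein aXip251-270 applied at 1 µg/mL to compound-printed slides; binding of probe to printed compounds measured as 667 nm fluorescence plus signal to noise.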 The settings on record: higher = more signal, called active from +8 up or from −8 down.
Experiment [2] is described as follows: small-molecule binders of probe aNOTCH3, primary screen, biochemical, small-molecule microarray, 635/667 nm fluorescence (AID 1120).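 Note: probe is a biotin-tagged antibody raised against NOTCH3 rather than NOTCH3 protein; score merges spot fluorescence near 667 nm with spot signal to noise.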 To be noted: higher = more signal.
Experiment [3] in a line: small-molecule binders of probe aNOTCH2, primary screen, biochemical, small-molecule microarray, 635/667 nm fluorescence (AID 1121).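 Note: score merges feature fluorescence read at 667 nm with its signal to noise.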 To be noted: higher = more signal.
In experiment [4] the target is Carbonic anhydrase 2 (Homo sapiens) (UniProt P00918). As to the kind of experiment: CAII small-molecule binders, profiling panel, biochemical, small-molecule microarray, Alexa647-labelled CAII (AID 1122). To be noted: CAII-A647 binding fluorescence, higher = more signal.
The nature of experiment [5]: COS7 lysate on small-molecule microarray, probe aHis, 635 nm (AID 1123).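 Note: z-score combines 667nm fluorescence intensity with signal-to-noise per printed compound spot.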 The settings on record: COS7 cell lysate, fluorescence, higher = more signal.
Experiment [6] is described as follows: compound binding in COS7 lysate, probe aLAP1, primary screen, cell lysate, small-molecule microarray (AID 1124).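 Note: lysate comes from COS7 cells expressing LAP1 and is applied at 0.3 µg/mL; score merges spot fluorescence near 667 nm with signal-to-noise over triplicate slides.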 To be noted: probe aLAP1, fluorescence, higher = more signal.
A further experiment relates to Sam68 (KHDRBS1). The experiment in a line: Sam68 small-molecule binders, primary screen, biochemical, small-molecule microarray, 635 nm fluorescence (AID 1125).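 Note: score merges 667 nm channel intensity with signal to noise over triplicate slides.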 The settings on record: small-molecule microarray binding, higher = more signal.
The subject of experiment [7] is Chordin-like protein 2 (CHRDL2). As to the kind of experiment: CHRDL2 small-molecule binders, primary screen, biochemical, small-molecule microarray, 635 nm fluorescence (AID 1126).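 Note: printed compound slides probed with Chrdl2 protein at 4 µg/mL for 1 h at 4 C; score merges 667 nm emission intensity with signal to noise over three replicate slides.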 The settings on record: small-molecule microarray binding, fluorescence 635 nm; higher = more signal.
Experiment [8] concerns the target Concanavalin-A (Canavalia ensiformis) (UniProt P02866). As to the kind of experiment: ConA small-molecule binders, primary screen, artefact control for SMM control protein annotation, biochemical, small-molecule microarray, Alexa647 label, 635 nm (AID 1127).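 Note: z combines 667 nm emission intensity with signal-to-noise across three replicate slides.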 To be noted: ConA-A647 binding fluorescence, higher = more signal.

Chain of Concanavalin-A (Canavalia ensiformis) (P02866 whole entry, looked up): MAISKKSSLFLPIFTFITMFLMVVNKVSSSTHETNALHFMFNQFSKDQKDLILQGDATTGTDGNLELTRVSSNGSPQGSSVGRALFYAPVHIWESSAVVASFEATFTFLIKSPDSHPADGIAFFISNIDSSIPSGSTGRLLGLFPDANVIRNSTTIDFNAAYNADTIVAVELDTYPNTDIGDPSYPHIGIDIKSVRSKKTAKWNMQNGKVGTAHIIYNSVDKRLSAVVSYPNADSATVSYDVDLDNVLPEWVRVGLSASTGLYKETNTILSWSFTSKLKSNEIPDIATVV
Chain of Albumin (Bos taurus) (P02769 whole entry, looked up): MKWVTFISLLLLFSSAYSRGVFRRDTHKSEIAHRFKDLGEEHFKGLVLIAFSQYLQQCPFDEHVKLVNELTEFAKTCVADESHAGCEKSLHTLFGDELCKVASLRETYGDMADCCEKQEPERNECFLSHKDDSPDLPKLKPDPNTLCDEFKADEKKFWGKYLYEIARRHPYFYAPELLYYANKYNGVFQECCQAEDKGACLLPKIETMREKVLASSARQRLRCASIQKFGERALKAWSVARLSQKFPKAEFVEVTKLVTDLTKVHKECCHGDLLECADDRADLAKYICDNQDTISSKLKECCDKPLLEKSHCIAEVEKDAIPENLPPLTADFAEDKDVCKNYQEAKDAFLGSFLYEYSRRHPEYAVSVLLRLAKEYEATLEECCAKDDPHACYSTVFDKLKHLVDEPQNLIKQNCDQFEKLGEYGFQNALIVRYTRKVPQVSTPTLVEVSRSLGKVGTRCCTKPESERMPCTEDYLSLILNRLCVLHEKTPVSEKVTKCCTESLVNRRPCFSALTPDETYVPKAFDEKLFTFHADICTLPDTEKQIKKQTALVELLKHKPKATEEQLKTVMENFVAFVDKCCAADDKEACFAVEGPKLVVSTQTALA

Turning to `COC(=O)c1cccc([C@H]2OC(=CC(=O)OC(C)C)C[C@@H](c3cccc(C(=O)OC)c3)O2)c1`, the composite z-score with Albumin (Bos taurus) was 0.937; in experiment [2], 0.455; in [3], -0.118; in experiment [4], 0.745; in experiment [5], 1.78; in [6], 0.93. Moreover, the figures for the composite z-score (with Sam68 (KHDRBS1); in [7]; in [8]) were 1.29, -0.338 and 1.2, respectively. Also, in experiment [1], the composite Z-score was 0.587 (inactive).
For the compound `[N-]=[N+]=Nc1ccccc1[C@@H]1OC(c2ccc(OCCCO)cc2)=N[C@]1(Cc1ccccc1)C(=O)NCCN1CCOCC1`, the composite z-score with Albumin (Bos taurus) was 0.981; in experiment [2] it was 0.156; in experiment [3], -0.0482; in experiment [4] it was 0.607; in experiment [5], 2.86; in experiment [6] it was 0.946. In addition, the composite z-score in the experiment with Sam68 (KHDRBS1) is 0.96; in experiment [7] it was -0.377; in experiment [8] it was 0.355. Besides, in experiment [1], the composite Z-score was 0.0561 (inactive).
For `CC(C)(C)N1CC=CC23O[C@@H]4/C=C\CCCOC(=O)C4[C@H]2C(=O)N(CCCO)[C@@H]3C1=O` (stereo not given in full), the composite z-score with Albumin (Bos taurus) was 0.706; in experiment [2], 0.134; in experiment [3] it was -0.0846; in [4] it was 0.866; in experiment [5], 0.644; in experiment [6] it was 0.818. The figures for the composite z-score (with Sam68 (KHDRBS1); in experiment [7]; in experiment [8]) were -0.446, -1.44 and -1.02, respectively. The composite Z-score in [1] is -0.191 (inactive).
On to `CCCCCCc1nc(Cc2cc(OC)c(OC)c(OC)c2)cc2c1[Si](C(C)C)(C(C)C)O[C@H]2c1ccccc1`, for which the composite z-score with Albumin (Bos taurus) was -0.261; in [2], -0.0647; in experiment [3] it was -0.166; in experiment [4], -0.117; in experiment [5], -0.327; in experiment [6] it was -0.589. Further, the composite z-score came to 0.523 in the experiment on Sam68 (KHDRBS1), 0.52 in experiment [7] and 0.118 in [8]. For the same compound, in experiment [1], the composite Z-score is 0.688 (inactive).
Take `COC(=O)[C@@]1(Cc2ccc(F)cc2)[C@H]2c3cc(C(=O)N(C)C)n(C)c3C[C@H]2CN1C(=O)c1ccccc1`: the composite z-score with Albumin (Bos taurus) was 0.637; in experiment [2], 0.224; in [3], 0.352; in experiment [4], 0.777; in experiment [5], 1.37; in experiment [6] it was 0.33. Moreover, the composite z-score in the experiment on Sam68 (KHDRBS1) is -0.333; in [7], -0.401; in [8] it was 0.768. For the same compound, the composite Z-score in experiment [1] is 0.343 (inactive).
As for `COCCCN1C(=O)[C@@]2(c3ccc([N+](=O)[O-])cc3)CC(=O)N(CC34CC5CC(CC(C5)C3)C4)[C@@H]2c2ccc(CO)cc21`, the composite z-score in the experiment with Albumin (Bos taurus) is -0.0098; in [2], -0.101; in [3], -0.0666; in [4], 0.48; in experiment [5], 0.373; in experiment [6], 0.991. Also, the values for the composite z-score (with Sam68 (KHDRBS1); in [7]; in experiment [8]) were 0.229, -0.0444 and 0.728, respectively. The composite Z-score in experiment [1] was 0.208 (inactive).
In the case of `CC1CC/C=C\[C@H]2OC34C=CCN(C(C)(C)C)C(=O)[C@H]3N(CCCO)C(=O)[C@@H]4C2C(=O)O1` (stereo not given in full), the composite z-score in the experiment with Albumin (Bos taurus) is -1.53; in experiment [2] it was -0.155; in [3] it was -0.164; in experiment [4], 0.916; in [5], 0.386; in experiment [6], 0.71. For the same compound, the values for the composite z-score (with Sam68 (KHDRBS1); in [7]; in experiment [8]) were -0.307, -0.286 and -0.532, respectively. Moreover, the composite Z-score in experiment [1] is 0.398 (inactive).
On to `COCCOC(=O)N1C(=O)[C@@]2(c3cc(C#CCCO)ccc31)[C@H](C(N)=O)[C@H]1C(=O)O[C@H](c3ccccc3)[C@H](c3ccccc3)N1[C@@H]2c1ccccc1OCCO`, for which the composite z-score with Albumin (Bos taurus) is 0.69; in [2], 0.0727; in experiment [3] it was -0.14; in [4], 0.552; in experiment [5] it was 1.54; in experiment [6], 0.45. Moreover, the composite z-score in the experiment on Sam68 (KHDRBS1) is 1.3; in experiment [7], -0.0675; in [8] it was 1.14. Besides, in experiment [1], the composite Z-score is 0.689 (inactive).
As for `COc1cc(CO)cc(I)c1O[C@H]1C=C(C(=O)NCCO)C[C@@H](NC2CCCCCC2)[C@@H]1O`, the composite z-score with Albumin (Bos taurus) was 0.441; in [2], 0.106; in experiment [3], -0.161; in experiment [4], 0.579; in experiment [5], -0.103; in experiment [6], 0.993. The composite z-score in the experiment on Sam68 (KHDRBS1) turned out to be 1.33; in experiment [7], 0.714; in [8], 0.747. Further, the composite Z-score in experiment [1] was -0.228 (inactive).
Regarding `COC(=O)C(CC#Cc1ccc2c(c1)[C@]1(C(=O)N2)[C@H](C(=O)N2CCc3cc(OC)c(OC)cc3C2)[C@H]2C(=O)O[C@H](c3ccccc3)[C@H](c3ccccc3)N2[C@@H]1c1ccccc1OCCO)C(=O)OC`, the composite z-score with Albumin (Bos taurus) was 0.27; in experiment [2], 0.0793; in [3], -0.135; in experiment [4], 0.59; in experiment [5] it was 2.3; in experiment [6], -0.461. In addition, the figures for the composite z-score (with Sam68 (KHDRBS1); in experiment [7]; in experiment [8]) were 1.3, 0.463 and 1.14, respectively. In [1], the composite Z-score was 0.112 (inactive).
With `CC(C)C[C@@H]1NC(=O)[C@@H]2C[C@H](C(=O)NCCCCCCNC(=O)CS)[C@H](c3cccc(OCCO)c3)N2C1=O`, the composite z-score in the experiment with Albumin (Bos taurus) is -0.256; in experiment [2] it was 0.248; in [3] it was -0.123; in [4] it was 0.228; in experiment [5], 1.94; in [6], 0.252. The composite z-score worked out at 1.29 with Sam68 (KHDRBS1), 1.36 in experiment [7] and 0.862 in [8]. Moreover, in experiment [1], the composite Z-score was 0.491 (inactive).

(Values after PubChem BioAssay.)
